# Experimental data: PubChem BioAssay
# Calls of active or inactive are those of the source.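 Rule for the calls, unless noted: active = inhibition of the reporter signal at or above 50%; inactive = inhibition below 50%.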
# Tests used:
# [1] = inhibitors of TNFa-induced NFkB p65 translocation, primary screen, imaging, HUVEC, MLSMR starter and 10KST1 sets (AID 438;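 active = inhibition above 20% together with a positive visual image hit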;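 note: compound added about 3h40 before a 20 min TNFalpha stimulation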;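 for inhibition: signal is the nuclear over cytoplasmic p65 intensity ratio per well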); settings: HUVEC TNFa-induced p65 nuclear translocation; cell count: measured here: nuclei count (cytotoxicity indicator), at 2.08 µM; inhibition: at 2 µM, stronger effect = higher value, 0% TNFa-plus-vehicle, 100% no-TNFa wells
# [2] = inhibitors of mutant huntingtin aggregation, primary screen, imaging, exon1htt(103Q)mCFP cells, high-content imaging (AID 483;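 active = visual image review flags a hit and inhibition of aggregation exceeds 20%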;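 note: compound exposure lasted 3 days before fixation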;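 for nuclei count: percent of the per-plate median nuclei count of sample wells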); settings: exon1htt(103Q)mCFP cell line, aggregate imaging, at 2 µM; inhibition of aggregation: stronger effect = higher value; nuclei count: measured here: cell count, toxicity
# [3] = inhibitors of E-selectin induction by TNFa, primary screen, imaging, HUVEC, immunofluorescence, MLSMR starter and 10KST1 sets (AID 487;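 active = visually confirmed hit in the image check and inhibition above 20%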;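 for inhibition: signal is fraction of cell area covered by stained E-selectin grains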;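 for nuclei count: 100% = median nuclei count of all wells on the same plate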); settings: HUVEC TNFalpha-induced E-selectin immunofluorescence imaging, at 2 µM; inhibition: stronger effect = higher value; nuclei count: measured here: cell number, toxicity
# [4] = target: Voltage-gated potassium channel subunit beta-2 (Rattus norvegicus) (UniProt P62483); test: KvBeta enzyme negative modulators, primary screen, biochemical, NADPH fluorescence (AID 622;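 active = fluorescence slope higher than the sample average by over 3 SD, cut at about -0.22 in these data, passing the limit was not always enough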;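 note: slope of raw intensity against log time taken from 70 to 1610 s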); settings: recombinant KvBeta, 4-cyanobenzaldehyde reduction, at 10 µM, stronger effect = higher value
# [5] = target: Voltage-gated potassium channel subunit beta-2 (Rattus norvegicus) (UniProt P62483); test: KvBeta positive modulators, primary screen, biochemical, NADPH fluorescence (AID 623;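 active = NADPH fluorescence slope more negative than the mean of all samples by about 3 SD, 99.7% confidence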;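 note: fluorescence intensity change per second fitted from 20 to 320 s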); settings: Recombinant KvBeta, NADPH fluorescence decrease slope, 10 min; at 10 µM; stronger effect = lower value
# [6] = target: Alpha-2C adrenergic receptor (Homo sapiens) (UniProt P18825); test: modulators of alpha2C/GIRK thallium flux, primary screen, cell-based, HEK293 alpha2C/GIRK1/2 (AID 624;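 active = fluorescence slope after compound addition differing from the mean of all screened samples at 99.7% confidence, in either direction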;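 note: slope of fluorescence ratio to pre-addition baseline per second over 15 to 24 s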); settings: thallium flux BTC fluorescence, at 10 µM, actives lie on both sides
# [7] = inhibitors of Sendai virus-induced IRF3 signaling, primary screen, TLR/RLR signaling modifier project, cell-based, Sendai virus stimulus, luciferase, 10K MLSCN set (AID 602276;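 active = inhibition at or above 50% at 10 µM; inactive = inhibition below 50%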;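 note: firefly luciferase from ISG56 promoter only with Renilla not read in this screen; 0% = Sendai virus plus DMSO and 100% = medium plus DMSO without virus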); settings: HEK293 RL24 IRF3 luciferase reporter, at 10 µM, stronger effect = higher value
# [8] = inhibitors of poly I:C-induced TLR3 signaling, primary screen, cell-based, poly I:C stimulus, luciferase, 10K MLSCN set (AID 602277); settings: HEK293-TLR3 RL24 IRF3 luciferase reporter, at 10 µM, stronger effect = higher value
# Chain of Voltage-gated potassium channel subunit beta-2 (Rattus norvegicus) (P62483 whole entry, looked up): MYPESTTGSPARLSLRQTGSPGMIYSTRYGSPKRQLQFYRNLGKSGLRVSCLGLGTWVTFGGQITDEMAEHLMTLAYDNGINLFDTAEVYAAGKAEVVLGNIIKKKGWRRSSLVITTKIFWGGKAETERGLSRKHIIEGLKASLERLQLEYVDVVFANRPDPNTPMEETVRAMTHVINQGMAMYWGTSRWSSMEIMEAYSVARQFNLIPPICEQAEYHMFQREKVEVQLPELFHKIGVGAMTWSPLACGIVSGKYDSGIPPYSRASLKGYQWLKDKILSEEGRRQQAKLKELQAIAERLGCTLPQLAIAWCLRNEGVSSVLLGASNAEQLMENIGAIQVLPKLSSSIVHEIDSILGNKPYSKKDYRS
# Chain of Alpha-2C adrenergic receptor (Homo sapiens) (P18825 whole entry, looked up): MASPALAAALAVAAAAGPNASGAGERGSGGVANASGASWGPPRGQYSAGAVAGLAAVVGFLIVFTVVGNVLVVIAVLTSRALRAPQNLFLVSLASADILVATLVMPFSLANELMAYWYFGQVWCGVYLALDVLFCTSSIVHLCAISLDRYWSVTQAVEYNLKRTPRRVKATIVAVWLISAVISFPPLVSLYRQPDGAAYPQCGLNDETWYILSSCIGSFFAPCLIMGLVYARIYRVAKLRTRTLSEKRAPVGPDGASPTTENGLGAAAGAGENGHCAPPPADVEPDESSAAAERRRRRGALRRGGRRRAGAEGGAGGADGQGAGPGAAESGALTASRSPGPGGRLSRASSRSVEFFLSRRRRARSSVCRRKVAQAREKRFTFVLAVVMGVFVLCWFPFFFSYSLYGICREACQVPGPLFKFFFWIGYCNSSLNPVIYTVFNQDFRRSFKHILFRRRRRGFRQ
Structure (SMILES),cell count [1],inhibition [1],inhibition of aggregation [2],nuclei count [2] [%],inhibition [3],nuclei count [3] [%],fluorescence slope [4],NADPH fluorescence slope [5],slope [6],inhibition [7],inhibition [8]
COCCn1c(SCC(=O)Nc2cccc(OC)c2)nnc1-c1ccc(Cl)cc1,467,6.7% (inactive),8.5% (inactive),94.1,-19.6% (inactive),97.1,-0.598 (inactive),-2.9e-05 (inactive),0.00322 (inactive),16.4% (inactive),22.6% (inactive)
C=C(C)Cn1c(N2CCN(CC)CC2)nc2c1c(=O)[nH]c(=O)n2C,441,14% (inactive),-6.4% (inactive),81.9,12.3% (inactive),104,-0.528 (inactive),-1.8e-05 (inactive),0.00582 (inactive),2.55% (inactive),25.8% (inactive)
Cc1ccccc1NC(=O)C1CC(=O)N(c2ccccc2F)C1 (stereo not drawn),238,-0.6% (inactive),30.3% (inactive),77,-56.9% (inactive),97.7,-0.462 (inactive),-3.8e-05 (inactive),0.00686 (inactive),0.893% (inactive),28.8% (inactive)
COCc1ccccc1Cn1cnc2c1c(=O)n(C)c(=O)n2C,346,2% (inactive),-1.8% (inactive),107,25.6% (inactive),112,-0.469 (inactive),-3.6e-05 (inactive),0.00626 (inactive),2.14% (inactive),12.6% (inactive)
COc1ccc(OC)c(C2C(C(=O)Nc3cccnc3)=C(C)NC3=C2C(=O)CCC3)c1 (stereo not drawn),353,-7% (inactive),2.3% (inactive),103,-64% (inactive),131,-0.379 (inactive),2.2e-05 (inactive),0.00554 (inactive),3.04% (inactive),25% (inactive)
O=C(O)C1CCCCC1C(=O)NCCc1ccccc1 (stereo not drawn),350,4.6% (inactive),14.3% (inactive),99.3,-165% (inactive),103,-0.535 (inactive),-5.8e-05 (inactive),0.00513 (inactive),-15.8% (inactive),-11.5% (inactive)
O=C(NC1CCCc2ccccc21)C1CCN(c2nnc(-n3cccc3)s2)CC1 (stereo not drawn),686,-6% (inactive),-12.1% (inactive),116,-65.3% (inactive),114,-0.583 (inactive),-3e-05 (inactive),0.00726 (inactive),7.01% (inactive),18.7% (inactive)
CCOC(=O)Cn1c2c(c(=N)c3ccccc31)CCC2,565,-7.1% (inactive),-0.7% (inactive),106,2% (inactive),103,-0.623 (inactive),-3.1e-05 (inactive),0.00442 (inactive),16% (inactive),20.3% (inactive)
CC(C)(C)n1nnnc1CN1CCC(NC(=O)NC2CCCCC2)CC1,345,-18.5% (inactive),10.8% (inactive),93,-45.9% (inactive),115,-0.324 (inactive),9.8e-06 (inactive),0.00372 (inactive),11% (inactive),18.5% (inactive)
CCCc1cc(=O)[nH]c(Nc2ccc(OC)c(Cl)c2)n1,238,-0.8% (inactive),17.6% (inactive),88.1,25.7% (inactive),70.9,-0.478 (inactive),-8.5e-06 (inactive),0.00603 (inactive),-1.81% (inactive),46.2% (inactive)
COc1cc(/C=N/n2cnnc2)ccc1OCC(=O)N1CCOCC1,378,-0.8% (inactive),-5.1% (inactive),125,-4.3% (inactive),112,-0.245 (inactive),7.4e-07 (inactive),0.00585 (inactive),5.73% (inactive),19.7% (inactive)
COc1cc(CN2CCC(C(=O)NC3CCCC3)CC2)ccc1O,755,-5.5% (inactive),-13.7% (inactive),64.3,-29.8% (inactive),124,-0.344 (inactive),-3.9e-06 (inactive),0.00666 (inactive),4.81% (inactive),13.9% (inactive)
COCCn1c(C23CC4CC(CC(C4)C2)C3)n[nH]c1=S,866,3.6% (inactive),-13.1% (inactive),106,-91.1% (inactive),129,-0.44 (inactive),-2.3e-05 (inactive),0.00347 (inactive),14.6% (inactive),42.9% (inactive)
COc1ccc(C(N)=O)cc1N,413,2.5% (inactive),-8.6% (inactive),98.3,-40.2% (inactive),118,-0.45 (inactive),2.7e-05 (inactive),0.00578 (inactive),-5.97% (inactive),8.78% (inactive)
CN(Cc1ccccc1)S(=O)(=O)c1ccc(S(=O)(=O)N2CCN(CCC#N)CC2)cc1,687,-6.9% (inactive),-13.6% (inactive),111,-50.4% (inactive),125,-0.626 (inactive),-2.8e-05 (inactive),0.00717 (inactive),-12% (inactive),11.4% (inactive)
O=C(c1ccc(Cl)cc1)N1CCCCC(Sc2nnc(-c3ccc4c(c3)OCO4)o2)C1=O (stereo not drawn),505,-13.7% (inactive),14.1% (inactive),93.7,-71.6% (inactive),145,-0.624 (inactive),-3.6e-05 (inactive),0.00978 (inactive),-180% (inactive),92% (active)
CCc1ccccc1NC(=O)c1cnc2n(c1=O)CCS2,582,-3.9% (inactive),-4.9% (inactive),94.6,-4.7% (inactive),117,-0.494 (inactive),-1.7e-05 (inactive),0.00691 (inactive),12.7% (inactive),-13.2% (inactive)
CC(=O)N1CCN=C1SCc1c(F)cccc1Cl,509,9.8% (inactive),-12.4% (inactive),110,9.3% (inactive),93.3,-0.626 (inactive),1.8e-05 (inactive),0.00565 (inactive),-11.7% (inactive),4.78% (inactive)
Cn1c(-c2ccc(C(C)(C)C)cc2)n[nH]c1=S,647,-5.8% (inactive),-4.8% (inactive),77.2,47.5% (inactive),79.7,-0.46 (inactive),-0.000112 (inactive),0.00619 (inactive),-11.8% (inactive),-25.2% (inactive)
CCOC(=O)C1CCCN(C(=O)c2ccc(CS(=O)(=O)c3ccc(Br)cc3)o2)C1 (stereo not drawn),509,-3% (inactive),-0.5% (inactive),108,-61.3% (inactive),111,-0.422 (inactive),-7.7e-05 (inactive),0.00523 (inactive),4.84% (inactive),25.8% (inactive)
Cc1ccc(-c2noc(COc3ccccc3C)n2)cc1,607,-7.8% (inactive),12.3% (inactive),110,35.1% (inactive),129,-0.484 (inactive),1.6e-05 (inactive),0.0049 (inactive),-24.5% (inactive),-88.2% (inactive)
Cc1[nH]c2ccccc2c(=O)c1CN1CCCCC1,400,2.1% (inactive),-1.5% (inactive),111,-47.3% (inactive),119,-0.453 (inactive),-5.7e-05 (inactive),0.00287 (inactive),6.83% (inactive),36.8% (inactive)
[N-]=[N+]=CC(=O)CC(c1ccccc1)N1C(=O)c2ccccc2C1=O (stereo not drawn),229,0.5% (inactive),10.4% (inactive),58.6,-39.5% (inactive),115,-0.609 (inactive),-2.1e-05 (inactive),0.00641 (inactive),-5% (inactive),-29.5% (inactive)
C=C(C)COc1ccc(-c2n[nH]c(C)c2-c2ccccc2)c(O)c1,456,-8% (inactive),3.7% (inactive),99.2,0.8% (inactive),81.8,-0.46 (inactive),-3.2e-05 (inactive),0.00246 (inactive),-6.65% (inactive),11.2% (inactive)
CC1=C(C(=O)N2CCCCC2)C2(CCC(C)CC2)OC1=O (stereo not drawn),759,-1.1% (inactive),-11.5% (inactive),118,-27.8% (inactive),120,-0.524 (inactive),-1.1e-05 (inactive),0.00741 (inactive),15.2% (inactive),20.4% (inactive)
CN(C)CCCNC(=O)c1ccc(CN(c2ccccc2)S(C)(=O)=O)cc1,641,1% (inactive),-1.7% (inactive),101,25.8% (inactive),84.7,-0.43 (inactive),-0.000115 (inactive),0.00575 (inactive),8.82% (inactive),24.2% (inactive)
Cc1cccc(N2CCN(C(=O)C3CCCN(S(=O)(=O)c4cnc[nH]4)C3)CC2C)c1 (stereo not drawn),387,1.7% (inactive),-14% (inactive),107,-11.9% (inactive),122,-0.438 (inactive),1.5e-05 (inactive),0.00647 (inactive),6.53% (inactive),17.4% (inactive)
O=C1N(CCCCN2C(=O)C3(OCCO3)c3ccccc32)c2ccccc2C12OCCO2,578,-18.8% (inactive),-8.4% (inactive),104,-60.9% (inactive),112,-0.381 (inactive),2.4e-05 (inactive),0.00398 (inactive),9.05% (inactive),16.5% (inactive)
